Consider 39 compounds from PubChem BioAssay (NCI).

Several values for one entry are separate records, joined by “and”; a condition that tells them apart may be missing. Equal values may be shown once. Compounds without any hit were thinned out: in the full panel of roughly 83,000, 20% have a hit.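 Method: cells in 96-well plates; compound added at one concentration; 48 h incubation; percent growth measured; values under 10 scored active.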 Unmarked numbers belong to inactive results. Activity calls are given as the source filed them.

The assay deals with MDA-MB-468 breast. In words: NCI-60 one-dose screen, 48 h (100 = growth as untreated, 0 = no growth, -100 = all killed). The settings on record: 10 µM unless noted.
Regarding `COc1cc(/C=N/NC(=O)c2ccccc2Nc2ccnc(C(F)(F)F)c2)ccc1O`, the growth was 80.5%.
For the compound `CNC1=CC(=O)c2c(C(=O)OC)c(C)[n+]([O-])c(C)c2C1=O`, the growth is 34.7%.
As to `C[PH+](c1nc2ccccc2nc1[PH+](C)C(C)(C)C)C(C)(C)C.C[PH+](c1nc2ccccc2nc1[PH+](C)C(C)(C)C)C(C)(C)C.[Au+].[Cl-]` (centres undefined), the growth was -80.7% (active).
The value for `CCOc1ccc(NC(=O)CSc2oc(-c3ccccc3)nc2S(=O)(=O)c2ccc(F)cc2)cc1` was 58.4%; that for `Cc1nc(N)nc2c1CCC(Nc1ccccc1)S2` (centres undefined) was 100%; that for `O=S1(=O)N(CCNc2nccc(-c3c(-c4cccc(O)c4)nc4sccn34)n2)CCN1Cc1ccccc1` was 94.4%.
For the compound `O=C1Nc2ccccc2/C1=C\c1ccccc1O`, the growth was 67.4%.
With `CN1CNC(=O)NC1`, the growth was 102% and 96.9%.
For `Cc1c2cnccc2c(C)c2c1c1cc(CO)ccc1n2C`, the growth was -65.7% (active).
As for `O=c1ccn2nc3ccccc3c2[nH]1`, the growth is 95.5%.
As for `O=C(Nc1cccc(-c2nc3ccccc3[nH]2)c1)c1cccc(NC(=O)c2ccco2)c1`, the growth is 70.8%.
The same measure for `CC(=O)c1cnc(-c2ccccc2)nc1CBr`: 49.6%; for `Fc1cnccc1C1CC(c2ccc(N3CCNCC3)cc2)=NN1` (centres undefined): 114%; for `CN1CCN(CCCOc2cccc3nc(Nc4ccc(Cl)c(F)c4)ccc23)CC1`: 33.2%.
Take `CCOC(=O)c1cc(C(=O)c2cc(OC)cc(OC)c2)n2nc(C)ccc12`: the growth was 29.8%.
Consider `OC1Cc2ccccc2C1`, for which the growth is 105%.
Regarding `Cc1ccccc1NS(=O)(=O)c1cccc(C(=O)Nc2ccc(Br)cc2)c1`, the growth is -2.56% [25 µM] (active).
The value for `O=C(/C=C/c1cccc(Cl)c1)c1ccccc1` was 82.8% and 74.6%; that for `CC(=O)Nc1cccc2cc(O)ccc12` was 112% and 101% and 110%; that for `COc1ccc(C(=O)N2N=C(c3ccc(F)cc3)CC2c2cn(-c3ccccc3)nc2-c2ccccc2)cc1` (centres undefined) was 60.8%.
For the compound `CCOC(=O)c1cc(C(=O)c2ccc(Cl)cc2)n2ccc(-c3cc[n+](CC(=O)c4ccc(OC)cc4)cc3)cc12`, the growth is 70.7%.
The value for `NS(=O)(=O)Oc1ccc(-c2sc3cc(O)ccc3c2C(=O)c2ccc(OCCN3CCCCC3)cc2)cc1` was 95.1%; that for `COc1ccc(-c2n/c(=C\c3c(O)[nH]c4ccccc34)cc3c2=Nc2ccccc2-3)cc1` was -48% (active).
For `CC/C=C\C[C@H](F)C/C=C1/C(=O)C=C[C@@H]1C/C=C\CCCC(=O)O`, the growth was 52.6%.
The value for `CNC(=O)c1cc(-c2ccc(NS(=O)(=O)c3ccc(C)cc3)cc2)nc2cccnc12` was 71.1%.
In the case of `Cc1ccc(NCCN2CCCCC2)c2c(=O)c3ccccc3sc12`, the growth is 11.1%.
For the compound `Cc1ccc(NC(=O)c2nc(S(C)=O)oc2-c2ccc(F)cc2)cc1Nc1nccc(-c2cccnc2)n1` (centres undefined), the growth was 10.6%.
For the compound `CC(CN)[C@@H]1CC[C@]2(CO)CC[C@]3(C)[C@H](CC[C@@H]4[C@@]5(C)CCC(N)C(C)(C)[C@@H]5CC[C@]43C)[C@@H]12` (some centres undefined), the growth was 6.19% (active).
With `CS(=O)(=O)Nc1ccc(C(=O)NC(C(=O)NO)c2ccc(-c3cccc(F)c3)cc2)cc1` (centres undefined), the growth is 95%.
`COc1ccc(-c2nc3ccc(-c4nc5ccc(N6CCN(c7ccc(F)cc7)CC6)cc5[nH]4)cc3[nH]2)cc1OC`: the growth was 67.4%.
For `Cc1ccc(/C=C(/C#N)n2nnc3ncccc32)cc1`, the growth was 24.4%.
The value for `CCC1C[N+]2=C(c3cc(OC)c(OC)cc3CC2)c2c1cc1n2CCc2cc(OC)c(OC)cc2-1` (centres undefined) was 1.92% (active); that for `CNC(=O)c1cc(Oc2ccc(NC(=O)Nc3ccc(Cl)c(C(C)(C)C)c3)c(F)c2)ccn1` was 7.76% (active); that for `COc1nc2ccc(C)cc2cc1-c1nc2c(cnn2-c2ccc(Br)cc2)c(=O)[nH]1` was 29.5%.
`COc1ccc(C(=O)C2C(c3ccc(OC)cc3)CN(C)C23C(=O)Nc2ccccc23)cc1` (centres undefined): the growth was 95.4%.
As to `NCCCOc1cc(Cl)ccc1NC(=O)c1cc2ccccc2cc1OCCCN`, the growth is -85.3% (active).
Regarding `CCOC(=O)C(COS(C)(=O)=O)(COS(C)(=O)=O)C(=O)OCC`, the growth is 122%.
The value for `COc1ccc(F)cc1/C=C/C(=O)/C=C(/C=C/c1cc(F)ccc1OC)OB(F)F` was 31.5%.
`c1ccc(Sc2ccccc2)cc1`: the growth is 102%.
